Experimental data published in PubChem BioAssay (Tox21).
Results filed as inconclusive are left out. The source made the active and inactive calls. Unless noted, calls come from the whole dose curve; as a rule, active = well fitted curve in the direction sought with a large enough effect in the repeat runs; inconclusive = weak or mixed curves; inactive = no such curve, though single readings can be large; an effect the other way counts as inactive or inconclusive.

Tests used:
[1] = qHTS assay to identify small molecule agonists of the estrogen receptor alpha (ER-alpha) signaling pathway in the presence of an antagonist - cell viability counter screen (AID 1259386);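 note: cells exposed to compounds for 22 h at 37 °C before the viability read; nearly all actives have a fitted effect of over 30% in size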; note: potency is the fitted concentration of half-maximal effect
In short: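 Using estrogen-depleted VM7Luc4E2 cells, the 15-concentration compound series was applied together with 10.0nM ICI-182,780 and incubated 22hr at 37C/5% CO2. Cell viability was then scored by CellTiter-Fluor.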

[2] = biological target: Progesterone receptor (Homo sapiens) (UniProt P06401); test: qHTS assay to identify small molecule agonists of the progesterone receptor (PR) signaling pathway (AID 1346784; calls by dose curve; note: nearly all actives have a fitted effect of over 30% in size)
In short: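 Fluorescence from LiveBLAzer B/G FRET substrate cleavage (2 hr, RT) reported PR activation in PR-UAS-bla HEK 293T cells treated 16 hr at 37C/5% CO2 with compounds; medium contained 2% charcoal-stripped FBS.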

[3] = biological target: Progesterone receptor (Homo sapiens) (UniProt P06401); test: qHTS assay to identify small molecule antagonists of the progesterone receptor (PR) signaling pathway (AID 1346795; active = well fitted inhibition curve with a large enough effect in the signal ratio in the repeat runs, not every such curve was filed as active; the % refers to the signal ratio; note: potency is the fitted concentration of half-maximal effect)
In short: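 Fluorescence intensity measured 2 hr after adding beta-lactamase FRET substrate to PR-UAS-bla HEK293T cells that had been co-treated 16 hr with compound and 1 nM R5020 (final concentration) in 2% charcoal-stripped FBS.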

[4] = qHTS assay to identify small molecule antagonists of the progesterone receptor (PR) signaling pathway - cell viability counter screen (AID 1346798); note: nearly all actives have a fitted effect of over 50% in size; note: potency is the fitted concentration of half-maximal effect
In short: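 CellTiter-Glo luminescence; PR-UAS-bla HEK293T, 3,000 cells/well; compound + R5020, 16 hr, 37C/5% CO2; 30 min RT before read.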

[5] = qHTS assay to identify small molecule antagonists of the TGF-beta/Smad signaling pathway - cell viability counter screen (AID 1346824); note: nearly all actives have a fitted effect of over 50% in size; note: potency is the fitted concentration of half-maximal effect
In short: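 SBE-bla HEK 293T cells, incubated overnight, then compound plus 0.25 ng/mL TGF-beta1 (stock added) for 5 hr at 37 C. Viability was read in the same wells by CellTiter-Glo luminescence after 30 min at room temperature.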

[6] = qHTS assay to identify small molecule agonists of the TGF-beta/Smad signaling pathway - cell viability counter screen (AID 1346829); note: nearly all actives have a fitted effect of over 45% in size; note: potency is the fitted concentration of half-maximal effect
In short: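 HEK 293T SBE-bla line, 5 hr compound exposure at 37 C, multiplexed CellTiter-Glo viability read by luminescence.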

[7] = biological target: Thyrotropin-releasing hormone receptor (Homo sapiens) (UniProt P34981); test: qHTS assay to identify small molecule antagonists of the thyrotropin-releasing hormone receptor (TRHR) signaling pathway (AID 1346877; active = well fitted inhibition curve with a large enough effect in the repeat runs, not every such curve was filed as active; note: series mostly up to about 51 µM)
In short: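 Calcium signal in dye-loaded TRHR/HEK293 cells; compounds added 5 min before TRH (1 nM final); fluorescence monitored 3 min at 1 s steps.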

[8] = biological target: Thyrotropin-releasing hormone receptor (Homo sapiens) (UniProt P34981); test: qHTS assay to identify small molecule agonists of the thyrotropin-releasing hormone receptor (TRHR) signaling pathway (AID 1346891; calls by dose curve;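 note: HEK293 cells expressing TRHR with calcium dye readout; series mostly up to about 58 µM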)
In short: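 Compounds were tested as agonists at 15 concentrations, in triplicate, on TRHR-Hek293 cells; calcium-sensitive dye fluorescence was recorded for 3 min following addition.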

[9] = qHTS assay to identify small molecule agonists of the TGF-beta/Smad signaling pathway (AID 1346859; active = well fitted activation curve with a large enough effect in the signal ratio in the repeat runs, not every such curve was filed as active; the % refers to the signal ratio; note: series mostly up to about 77 µM)
In short: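 After overnight seeding, SBE-bla HEK 293T cells are dosed with compounds in DMSO and kept 5 hr at 37 C, 5% CO2. LiveBLAzer-type FRET substrate is then applied for 2 hr at room temperature.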

[10] = qHTS assay to identify small molecule agonists of the progesterone receptor (PR) signaling pathway - cell viability counter screen (AID 1346799; calls by dose curve; note: nearly all actives have a fitted effect of over 45% in size; note: potency is the fitted concentration of half-maximal effect)
In short: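 In parallel with the beta-lactamase readout, cytotoxicity toward PR-UAS-bla HEK293T cells was measured by CellTiter-Glo luminescence following 16 hr compound incubation in 2% charcoal-stripped FBS medium.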

Measured: Potency

Progesterone receptor (Homo sapiens), sequence (P06401 whole entry, looked up): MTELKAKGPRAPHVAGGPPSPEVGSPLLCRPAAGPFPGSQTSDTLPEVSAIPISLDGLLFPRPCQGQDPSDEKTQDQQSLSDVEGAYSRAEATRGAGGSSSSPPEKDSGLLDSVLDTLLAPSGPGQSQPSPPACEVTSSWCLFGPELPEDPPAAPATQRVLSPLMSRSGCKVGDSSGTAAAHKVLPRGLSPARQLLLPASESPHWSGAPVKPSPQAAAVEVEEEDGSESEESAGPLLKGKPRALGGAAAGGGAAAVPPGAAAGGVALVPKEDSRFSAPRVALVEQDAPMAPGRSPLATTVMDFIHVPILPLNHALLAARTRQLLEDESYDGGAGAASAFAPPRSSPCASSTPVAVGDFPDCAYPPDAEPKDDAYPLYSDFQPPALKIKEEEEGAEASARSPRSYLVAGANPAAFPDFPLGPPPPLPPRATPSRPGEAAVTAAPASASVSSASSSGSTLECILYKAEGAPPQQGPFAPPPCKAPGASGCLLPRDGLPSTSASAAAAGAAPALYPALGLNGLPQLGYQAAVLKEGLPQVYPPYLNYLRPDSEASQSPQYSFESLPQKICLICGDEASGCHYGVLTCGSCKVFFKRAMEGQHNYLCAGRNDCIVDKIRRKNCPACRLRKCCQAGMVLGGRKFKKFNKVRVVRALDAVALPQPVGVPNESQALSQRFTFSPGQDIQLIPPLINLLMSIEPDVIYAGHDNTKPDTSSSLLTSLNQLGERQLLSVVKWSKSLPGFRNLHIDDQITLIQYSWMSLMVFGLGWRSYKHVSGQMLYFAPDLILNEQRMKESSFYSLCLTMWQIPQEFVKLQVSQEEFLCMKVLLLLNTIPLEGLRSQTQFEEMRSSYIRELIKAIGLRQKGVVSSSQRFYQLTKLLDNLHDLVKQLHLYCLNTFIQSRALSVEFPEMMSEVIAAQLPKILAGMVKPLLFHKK
Thyrotropin-releasing hormone receptor (Homo sapiens), sequence (P34981 whole entry, looked up): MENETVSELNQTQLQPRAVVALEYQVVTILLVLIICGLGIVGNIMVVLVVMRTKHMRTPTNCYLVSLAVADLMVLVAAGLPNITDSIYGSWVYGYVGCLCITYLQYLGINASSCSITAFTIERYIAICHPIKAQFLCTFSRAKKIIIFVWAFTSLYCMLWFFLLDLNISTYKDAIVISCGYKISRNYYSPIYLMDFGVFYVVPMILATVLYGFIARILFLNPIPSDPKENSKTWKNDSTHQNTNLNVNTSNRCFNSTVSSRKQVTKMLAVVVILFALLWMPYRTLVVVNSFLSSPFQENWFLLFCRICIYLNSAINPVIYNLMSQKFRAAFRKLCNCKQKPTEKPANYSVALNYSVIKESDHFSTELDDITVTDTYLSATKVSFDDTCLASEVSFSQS

O=C(Nc1cccc2c(=O)cc(-c3nn[nH]n3)oc12)c1ccc(OCCCCc2ccccc2)cc1
not listed: [9] | [10]
inactive: all other assays above

Brc1cc(Br)c(Oc2cc(Br)c(Br)cc2Br)cc1Br
not listed: [4] | [10]
inactive: all other assays above

O=C1NC(=O)c2cc([N+](=O)[O-])ccc21
not listed: [6]
inactive: all other assays above

O=C(O)c1cccc(-c2noc(-c3ccccc3F)n2)c1
inactive: [1] | [2] | [3] | [7] | [8]

CCC(C)COC(=O)CC(C)C (stereo not given)
active: [4] 9.69 µM
not listed: [3] | [10]
inactive: all other assays above

C[C@@]12CCC[C@H]1[C@@H]1CC[C@H]3C[C@@H](O)CC[C@]3(C)[C@H]1CC2
active: [4] 26.6 µM
not listed: [3]
inactive: all other assays above

CCCCN1CCCC1C(=O)Nc1c(C)cc(C)cc1C (stereo not given)
not listed: [3]
inactive: all other assays above

O=C(CCCN1CC=C(n2c(=O)[nH]c3ccccc32)CC1)c1ccc(F)cc1
not listed: [3] | [9]
inactive: all other assays above

O=C(O)CCC(=O)C(=O)O
inactive: [1] | [2] | [4] | [5] | [6] | [9]

CN1CCCC(CC2c3ccccc3Sc3ccccc32)C1 (stereo not given)
active: [4] 18.8 µM | [10] 18.8 µM
not listed: [3] | [5]
inactive: all other assays above

CC(=O)Nc1ccc(C)cc1C
inactive: [1] | [2] | [4] | [10] | [5] | [9]

Brc1cc2ccccc2c2ccccc12
not listed: [3] | [6] | [10]
inactive: all other assays above

CCOC(=O)OC(C)OC(=O)[C@@H]1N2C(=O)[C@@H](NC(=O)[C@H](N)c3ccccc3)[C@H]2SC1(C)C (stereo not given in full)
not listed: [3]
inactive: all other assays above

O=Cc1c2ccccc2c(Cl)c2ccccc12
not listed: [3] | [7] | [8]
inactive: all other assays above

CN1CCCC(n2nc(Cc3ccc(Cl)cc3)c3ccccc3c2=O)CC1 (stereo not given)
active: [1] 11.9 µM | [4] 26.6 µM | [10] 13.3 µM
inactive: [2] | [9] | [7] | [8]

O=c1[nH]c2ccc(Cl)cc2o1
not listed: [3] | [7] | [8]
inactive: all other assays above

Cc1ccco1
not listed: [3]
inactive: all other assays above

C/C=C/C=C/C=O
not listed: [3]
inactive: all other assays above

CC(CC1c2ccccc2CCc2ccccc21)CN(C)C (stereo not given)
active: [4] 23.7 µM
inactive: [1] | [2] | [10] | [6] | [9]

O=C1C(=O)c2ccccc2C(O)=C1C1CCC(c2ccc(Cl)cc2)CC1 (stereo not given)
not listed: [3] | [5]
inactive: all other assays above

Oc1cccc(Nc2ccccc2)c1
active: [3] 20.2 µM
not listed: [4] | [5] | [10]
inactive: all other assays above

CS(=O)(=O)c1ccc(-c2cn3ccccc3n2)cc1
active: [4] 29.8 µM
not listed: [3] | [6] | [10]
inactive: all other assays above

C[C@H]1C[C@H](O)c2ccsc2S1(=O)=O
not listed: [3] | [5]
inactive: all other assays above

CCOC(=O)/C=C/C(=O)OCC
not listed: [3] | [5]
inactive: all other assays above

COC(=O)CS
not listed: [3]
inactive: all other assays above

CC1=C(CC=O)C(C)(C)CCC1
not listed: [3]
inactive: all other assays above

CCC=CC#N
not listed: [3]
inactive: all other assays above

N#CCCN(CCO)CCO
not listed: [3] | [9]
inactive: all other assays above

O=c1cc(-c2ccccc2)oc2ccc3ccccc3c12
active: [4] 21.7 µM | [10] 19.3 µM | [5] 13.8 µM | [6] 13.8 µM
inactive: [1] | [2] | [7] | [8]

CC(C)c1nc(CN(C)C(=O)N[C@H](C(=O)N[C@@H](Cc2ccccc2)C[C@H](O)[C@H](Cc2ccccc2)NC(=O)OCc2cncs2)C(C)C)cs1
active: [1] 13.3 µM | [4] 29.8 µM | [10] 26.6 µM
not listed: [3]
inactive: all other assays above
